Laboratory results reported in PubChem BioAssay AID504652 (National Center for Advancing Translational Sciences (NCATS), 2011).
Among all 360,000 compounds or so, about 11,000 (3.1%) were called active. No stated cut-off is given here; in the data, active means activity change below about -30%; inactive means the rest. The full list was thinned out, with actives kept by preference.

molecular target: D(1A) dopamine receptor (Homo sapiens) (UniProt P21728); assay: Antagonist of Human D 1 Dopamine Receptor: qHTS; settings: HEK293 TREx D1 cells, calcium flux, dopamine EC80; at 10 µM; stronger effect = lower value
Sequence (P21728 whole entry, looked up): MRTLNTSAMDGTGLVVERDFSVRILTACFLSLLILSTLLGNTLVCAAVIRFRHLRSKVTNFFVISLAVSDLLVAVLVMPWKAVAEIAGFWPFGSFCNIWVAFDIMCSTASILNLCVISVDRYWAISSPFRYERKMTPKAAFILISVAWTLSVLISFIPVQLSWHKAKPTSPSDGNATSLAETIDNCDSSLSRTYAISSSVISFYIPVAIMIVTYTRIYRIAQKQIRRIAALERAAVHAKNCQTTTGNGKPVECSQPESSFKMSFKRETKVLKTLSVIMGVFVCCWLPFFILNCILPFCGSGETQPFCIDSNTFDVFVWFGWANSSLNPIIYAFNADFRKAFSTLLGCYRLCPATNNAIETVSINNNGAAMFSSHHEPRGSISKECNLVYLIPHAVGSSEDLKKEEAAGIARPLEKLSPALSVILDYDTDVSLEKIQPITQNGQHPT
Outline: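 Compound effects on dopamine-evoked calcium signalling were measured in tetracycline-induced HEK293 Trex D1 cells. Dopamine at EC80 followed a 180 s compound pre-read, and fluorescence was tracked kinetically for 180 s more.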
On the % scale 0 is the no-effect control and ±100 the full control effect.

SMILES | activity change, negative = inhibition
CCOC(=O)c1ccc(CSc2nnc3cc(C)c4ccccc4n23)cc1 | 11.8% (inactive)
COc1ccc(-n2nnc(-c3nsc(NC(=O)c4ccc(C)c(C)c4)n3)c2C)cc1Cl | 2.45% (inactive)
COc1cccc(-n2ccn(CC(=O)NCc3ccc(C)cc3)c(=O)c2=O)c1 | -17.3% (inactive)
COc1ccc(C(=O)NCCn2nc(C)cc2C)cc1OC1CCN(C(C)=O)CC1 | 1.96% (inactive)
O=C(Nc1cccc(Cl)c1)c1csnn1 | 0.926% (inactive)
Cc1ccc(S(=O)(=O)N2CC(=O)Nc3ccccc32)cc1C | 7.51% (inactive)
CCOc1cc(C2C(C(=O)OC)=C(C)NC3=C2C(=O)c2ccccc23)ccc1O (configuration not stated) | -1.02% (inactive)
COc1ccc(-n2c(SCC(N)=O)nc3c(oc4ccccc43)c2=O)cc1 | 10.8% (inactive)
COC(=O)c1sccc1NN1C(=O)c2ccccc2C1=O | -47.9% (active)
CNC(=O)CN1C(=O)c2cccnc2Sc2ccccc21 | 2.47% (inactive)
COc1cccc(C2/C(=C(/O)c3ccncc3)C(=O)C(=O)N2CCCN(C)C)c1 (configuration not stated) | -21.5% (inactive)
COc1cccc(CNC(=O)Cc2csc(Nc3nc(=S)[nH]c4ccccc34)n2)c1 | -0.499% (inactive)
COC(=O)CSc1nnc(NC(=O)CCc2ccccc2)s1 | 5.96% (inactive)
Cc1ccccc1OCCSc1nc2ccc(NC(=O)c3ccco3)cc2s1 | -30% (inactive)
Cc1c(Cl)cccc1NC(=O)CCS(=O)(=O)c1ccc2c(c1)oc(=O)n2C | -0.334% (inactive)
Cc1ccccc1S(=O)(=O)N1[C@@H](c2cccc(Cl)c2)C(C(=O)O)=CC[C@H]1c1ccc(Cl)cc1 | -39.7% (active)
COc1ccc(C(=O)OCC(=O)Nc2ccc3[nH]c(=O)[nH]c3c2)c(OC)c1OC | -37.4% (active)
CC(=O)N1CCCc2cc(S(=O)(=O)Nc3ccc(Cl)cc3F)ccc21 | -13.2% (inactive)
CONC(=O)c1cc(OCC(F)(F)F)ccc1OCC(F)(F)F | 8% (inactive)

SMILES | activity change, negative = inhibition
COc1ccccc1OCc1ccc(C(=O)NC(C)c2ccccc2)o1 (configuration not stated) | 10.5% (inactive)
Brc1cccc(-c2nnc3n2CCC3)c1 | 4.2% (inactive)
Cc1cccc(CS(=O)(=O)c2ncc(Cl)c(C(=O)Nc3ccc(F)cc3)n2)c1 | -44.7% (active)
CC1Sc2ccc(S(=O)(=O)CCC(=O)NCc3ccccc3Cl)cc2NC1=O (configuration not stated) | -9.63% (inactive)
CCCSC(=S)NC1CCS(=O)(=O)C1 (configuration not stated) | -7.48% (inactive)
O=C(NCC(c1ccc2c(c1)OCO2)N1CCN(c2ccccc2)CC1)C(=O)Nc1ccccc1F (configuration not stated) | 4.02% (inactive)
C#CCOCCOCCOCCNc1nc(N2CCN(C(=O)[C@H](CCC(=O)O)n3cc(C(N)CO)nn3)CC2)nc(N2CCN(C(=O)[C@H](CCCCN)n3cc(C(N)[C@H](C)CC)nn3)CC2)n1 (some centres not stated) | -39.7% (active)
COc1ccc(Br)cc1CNC(=O)c1cc(=O)[nH]c2ccc(S(=O)(=O)N3CCCC3)cc12 | 2.78% (inactive)
O=C(NCc1ccco1)c1ccc(NS(=O)(=O)c2cccc([N+](=O)[O-])c2)cc1 | -51.9% (active)
CCOC(=O)c1c(C)[nH]c(C)c1S(=O)(=O)N1CCCC(C(=O)NCc2ccccc2Cl)C1 (configuration not stated) | -3.63% (inactive)
COc1ccccc1N1CCN(S(=O)(=O)CCNC(=O)COc2ccc(F)cc2)CC1 | -4.69% (inactive)
CCOc1ccc(N(CC)S(=O)(=O)N2CCCC(C(=O)Nc3ccc(C(C)=O)cc3)C2)cc1 (configuration not stated) | -25.1% (inactive)
O=C(Nc1ccc2nc(SCC(=O)N3CCCc4ccccc43)sc2c1)c1ccc(Cl)cc1 | -13.6% (inactive)
COc1ccc(NS(=O)(=O)c2cccc(C(=O)NCCc3ccc(S(N)(=O)=O)cc3)c2)cc1 | -10.4% (inactive)
O=C(CCc1cn(Cc2ccc(F)cc2)c2ccccc12)NC1CCCCC1 | -2.06% (inactive)
CN(CC(=O)NNC(=O)CNC(=O)c1ccccc1Cl)S(=O)(=O)c1ccc(Cl)cc1 | -11.4% (inactive)
CCCNC(=O)c1ccc2c(c1)ncn2-c1ccc(C)cc1C | -21.9% (inactive)
CN(Cc1ccccc1)C(=O)c1ccc(COc2ccccc2)cc1 | -60.8% (active)
O=C(NCCc1ccccc1)c1ccc2c(c1)N(Cc1ccccc1)C(=O)c1ccccc1S2(=O)=O | -40.3% (active)

SMILES | activity change, negative = inhibition
COc1cccc(COC(=O)C2CCN(S(=O)(=O)c3ccc(Cl)cc3)CC2)c1OC | -32.8% (active)
O=C(CN1CCc2ccccc2C1)Nc1cccc(S(=O)(=O)N2CCOCC2)c1 | 27.4% (inactive)
CCN(CC)CCN(C(=O)c1ccc(N2C(=O)CCC2=O)cc1)c1nc2cc3c(cc2s1)OCO3 | 6.3% (inactive)
CCOC(=O)c1ccc(NC(=O)C2CC(=O)Nc3nc4ccccc4n32)cc1 (configuration not stated) | 2.09% (inactive)
CN(C(=O)COc1ncnc2c1cnn2-c1ccccc1)C1CCCCC1 | 2.82% (inactive)
N#Cc1nc(/C=C/c2ccc(F)cc2)oc1NCc1ccc(F)cc1 | 4.43% (inactive)
Fc1ccc2[nH]c3c(N4CCN(Cc5ccc6c(c5)OCO6)CC4)ncnc3c2c1 | -7.57% (inactive)
O=[N+]([O-])c1ccccc1Nc1ccc(O)cc1 | 5.4% (inactive)
CCN(CCn1cccn1)Cc1cn[nH]c1-c1ccc(OC)cc1F | 0.481% (inactive)
CCCOc1ccc(-c2cccc(NS(=O)(=O)c3ccccc3)c2)nn1 | -24.2% (inactive)
N#CCC(=O)N/N=C/c1cn(Cc2ccc3ccccc3c2)c2ccccc12 | 16.1% (inactive)
COC(=O)C1=CN(Cc2ccc(OC)cc2)C=C(C(=O)OC)C1c1ccc(O)c(OC)c1 | 11.1% (inactive)
Cc1cc(-c2ccccc2)n2nc(-c3ccccc3)cc2n1 | 5.34% (inactive)
Cc1ccc(OCCSc2nc3ccc(NC(=O)COc4ccc(C)cc4)cc3s2)cc1 | -5.49% (inactive)
CCOC(=O)c1scc(-c2ccccc2)c1S(=O)(=O)Nc1ccccc1F | -3.82% (inactive)
O=C(Nc1cc(Cl)cc(Cl)c1)c1ccc2c(c1)N(Cc1cccc(Cl)c1)C(=O)c1ccccc1S2=O (configuration not stated) | -24% (inactive)
Cc1cccc(CC(=O)Nc2cccc(-c3cn4cccnc4n3)c2)c1 | -7.29% (inactive)
CN(c1cccc(NC(=O)c2ccc(CN3CCc4ccccc4C3)cc2)c1)S(C)(=O)=O | -37.7% (active)
[O-][n+]1c2c(nn1-c1ccc(Cl)c(Cl)c1)-c1nonc1CC2 | -35.4% (active)
